Assay results as given in PubChem BioAssay (NCI).
“And” between values parts separate entries of the source, which are not always exact repeats. Equal values may be shown once. About 79,000 compounds went through this panel and 15% of them were active in at least one assay; those are over-represented in the sample as a whole. Cut-off read from the data, not from the text of the source: active = growth inhibition above about 70%; inactive = the rest.

How the values were obtained:
[1] = NCI Yeast Anticancer Drug Screen. Data for the rad50 strain (AID 155);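 note: 0% = growth of vehicle-only cultures of the same strain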; conditions: S. cerevisiae rad50 strain growth inhibition; at 50.0 µM; hits give high values
How it was run: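 Genetically altered yeast (DNA repair pathway); compound treatment; growth inhibition vs vehicle ctrl.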

[2] = NCI Yeast Anticancer Drug Screen. Data for the mec2-1 strain (AID 157); conditions: S. cerevisiae mec2-1 strain, at 50.0 µM, hits give high values
How it was run: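 Cells of the genetically defined mec2-1 yeast strain are incubated with test compound. Inhibition of growth is calculated against vehicle-treated controls.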

[3] = NCI Yeast Anticancer Drug Screen. Data for the sgs1 mgt1 strain (AID 161);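 note: 0% = growth of cultures given vehicle only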; conditions: S. cerevisiae sgs1 mgt1 strain, at 50.0 µM, hits give high values
How it was run: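 Genetically altered yeast, compound exposure, growth inhibition relative to vehicle.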

[4] = NCI Yeast Anticancer Drug Screen. Data for the cln2 rad14 strain (AID 165);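 note: 0% = growth equal to vehicle treated cultures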; conditions: S. cerevisiae cln2 rad14 strain, at 50.0 µM, hits give high values
How it was run: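 The screen exposed genetically defined yeast (cln2 rad14) to test compounds and scored growth inhibition relative to vehicle-treated controls.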

[5] = NCI Yeast Anticancer Drug Screen. Data for the bub3 strain (AID 167); conditions: S. cerevisiae bub3 mutant strain, at 50.0 µM, hits give high values
How it was run: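 Yeast carrying a defined mutation is treated with each compound, and growth is compared with that of vehicle-exposed cells to give inhibition.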

[6] = NCI Yeast Anticancer Drug Screen. Data for the mlh1 rad18 strain (AID 175); conditions: S. cerevisiae mlh1 rad18 strain growth inhibition; at 50.0 µM; hits give high values
How it was run: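 Compound-treated yeast growth, normalised to vehicle controls. Strain bears defined DNA repair mutations.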

Measured: growth inhibition

N#CC(C#N)=Cc1ccccc1F
inactive: [1] 15.5% | [2] 7.1% | [3] 12.2% | [4] 15.2% | [5] 10.6% | [6] 12.7%

COC(=O)C1=C(N2CCCC2)C2c3ccccc3SC12C(=O)OC (centres undefined)
inactive: [1] 20.1% | [2] 10.8% | [3] -0.25% | [4] 0.7% | [5] 14.2% | [6] 9.3%

CN1CCc2cc3c(cc2C1)OCO3
inactive: [1] -22.9% and -14.8% | [2] 2.5% and -16.9% | [3] -12.9% and 8.55% | [4] -22.6% and 7.65% | [5] -5.85% and 2.45% | [6] -17.9% and 28.6%

CCCCCOP(=O)(OCCCCC)C(=O)Nc1ccc([N+](=O)[O-])cc1
inactive: [1] -12.9% | [2] 4.85% | [3] -5.25% | [4] -3.2% | [5] -1.8% | [6] 10.9%
